Data from PubChem BioAssay (Tox21).
Inconclusive results are not listed. Active and inactive are the calls of the source. Unless noted, calls come from the whole dose curve; as a rule, active = well fitted curve in the direction sought with a large enough effect in the repeat runs; inconclusive = weak or mixed curves; inactive = no such curve, though single readings can be large; an effect the other way counts as inactive or inconclusive.

Experiments:
[1] = qHTS assay to identify small molecule antagonists of the estrogen receptor alpha (ER-alpha) signaling pathway using the BG1 cell line in the presence of 0.1 nM 17-beta-estradiol - cell viability counter screen (AID 1259241); note: nearly all actives have a fitted effect of over 40% in size
Method in brief: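 VM7Luc4E2 cells (endogenous ER-alpha, 4×ERE-luciferase), hormone-starved 5 days in charcoal-stripped FBS, were treated with compounds plus 0.1 nM 17beta-estradiol for 22 hr at 37C; viability read in same wells as CellTiter-Fluor live-cell protease fluorescence.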

[2] = qHTS assay to identify small molecule antagonists of the androgen receptor (AR) signaling pathway using the MDA cell line in the presence of 0.5 nM R1881 - cell viability counter screen (AID 1259242); note: nearly all actives have a fitted effect of over 45% in size
Method in brief: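 MDA-kb2 cells (MMTV-luciferase, AR/GR responsive) were treated with compounds plus 0.5 nM R1881 (final) for 16 hr at 37C, 0% CO2. Viability was then read in the same wells as live-cell protease fluorescence (CellTiter-Fluor, 30 min).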

[3] = qHTS assay to identify small molecule HDAC inhibitors (AID 1259364); note: nearly all actives have a fitted effect of over 45% in size; note: potency is the fitted concentration of half-maximal effect; for activity change, negative = inhibition: top concentration of the series differs between compounds
Method in brief: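 Wild-type HCT-116 cells, plated overnight at 37 C, exposed to compounds 2 hr at 37 C; luminogenic HDAC-Glo substrate then added 30 min at room temperature. Luminescence reports relative endogenous class I/II HDAC activity.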

[4] = qHTS assay to identify small molecule HDAC inhibitors - cell viability counter screen (AID 1259365); note: series mostly up to about 92 µM; nearly all actives have a fitted effect of over 50% in size
Method in brief: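 Wild-type HCT-116 cells were seeded at 1,500 per well, incubated overnight at 37 C, then exposed to compounds in DMSO for 2hr. Viability was read by CellTiter-Glo luminescence after 30min at room temperature.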

[5] = qHTS assay to identify small molecule agonists of the sonic hedgehog signaling (Shh) pathway - cell viability counter screen (AID 1259366); note: nearly all actives have a fitted effect of over 50% in size
Method in brief: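 NIH/3T3-derived 3T3 Gli1-Luc cells (stable Gli1-responsive firefly luciferase reporter) were seeded, rested 4 hr at 37 C/5% CO2, then exposed to compounds in DMSO for 24 hr; viability was read by CellTiter-Fluor fluorescence in the same wells.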

[6] = qHTS assay to identify small molecule antagonists of the sonic hedgehog signaling (Shh) pathway - cell viability counter screen (AID 1259367); note: nearly all actives have a fitted effect of over 55% in size
Method in brief: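 Using CellTiter-Fluor, viability of Gli1-Luc reporter 3T3 cells is read by fluorescence in the wells used for the Shh luciferase assay. Treatment lasts 23 hr with conditioned medium, then reagent 1 hr at 37C.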

[7] = qHTS assay to identify small molecule agonists of the sonic hedgehog signaling (Shh) pathway (AID 1259368; calls by dose curve; note: series mostly up to about 92 µM; nearly all actives have a fitted effect of over 15% in size)
Method in brief: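 NIH/3T3-derived 3T3Gli1-Luc cells with stably integrated Gli1-driven firefly luciferase, 2,000 cells/well, compounds added after 4 hr. Incubated 24 hr at 37C, 5% CO2; luminescence read after 30 min with luciferase reagent at room temperature.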

[8] = qHTS assay to identify small molecule antagonists of the sonic hedgehog signaling (Shh) pathway (AID 1259369; calls by dose curve; note: nearly all actives have a fitted effect of over 45% in size)
Method in brief: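 NIH/3T3-derived Gli1-Luc reporter cells plated 4 h, dosed with compound, then stimulated with conditioned medium for 24 h at 37 C. Firefly luciferase luminescence read after 30 min with detection reagent at room temperature.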

[9] = target: Estrogen receptor beta (Homo sapiens) (UniProt Q92731); assay: qHTS assay to identify small molecule agonists of the estrogen receptor beta (ER-beta) signaling pathway (AID 1259377; active = well fitted activation curve with a large enough effect in the signal ratio in the repeat runs, not every such curve was filed as active; the % refers to the signal ratio)
Method in brief: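 ER-beta-UAS-bla HEK293T (GripTite) cells carrying a UAS-driven beta-lactamase reporter, in medium with 2% charcoal-stripped FBS, were exposed to compounds for 16 hr at 37C; LiveBLAzer B/G FRET substrate was then added and fluorescence read after 2 hours at room temperature.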

[10] = target: Estrogen receptor beta (Homo sapiens) (UniProt Q92731); assay: qHTS assay to identify small molecule antagonists of the estrogen receptor beta (ER-beta) signaling pathway (AID 1259378; active = well fitted inhibition curve with a large enough effect in the signal ratio in the repeat runs, not every such curve was filed as active; the % refers to the signal ratio)
Method in brief: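 Antagonist mode: compounds added to beta-lactamase reporter HEK293T ER-beta-UAS cells stimulated with E2 (1nM final), 16 hr at 37C. LiveBLAzer B/G FRET substrate, 2 hours room temperature, fluorescence read-out.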

[11] = qHTS assay to identify small molecule agonists of the androgen receptor (AR) signaling pathway in the presence of an antagonist - cell viability counter screen (AID 1259379);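 note: MDA-kb2 human breast cancer cells carrying an MMTV luciferase reporter; series mostly up to about 92 µM; nearly all actives have a fitted effect of over 25% in size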
Method in brief: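 MDA-kb2 cells (MMTV-luciferase, AR/GR), 3,000/well, 5 h attachment, then 3.0 µM nilutamide (final) and compounds at 15 concentrations. Viability by CellTiter-Fluor fluorescence after 16 h at 37 °C, 0% CO2, in the reporter wells.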

[12] = qHTS assay to identify small molecule agonists of the estrogen receptor beta (ER-beta) signaling pathway - cell viability counter screen (AID 1259380); note: nearly all actives have a fitted effect of over 30% in size
Method in brief: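 ER-beta-UAS-bla HEK293T cells in medium with 2% charcoal-stripped FBS, pre-incubated 6 hr, then treated 16 hr at 37C. Cytotoxicity read in the same wells by CellTiter-Glo luminescence after 30 min at room temperature.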

[13] = qHTS assay to identify small molecule antagonists of the estrogen receptor beta (ER-beta) signaling pathway - cell viability counter screen (AID 1259382); note: series mostly up to about 92 µM; nearly all actives have a fitted effect of over 55% in size
Method in brief: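 ER-beta-UAS-bla HEK293T cells in 2% charcoal-stripped FBS medium, treated with compound plus 1 nM 17-beta-estradiol for 16 h at 37C. Viability read by CellTiter-Glo luminescence after 30 min at room temperature in the same wells.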

[14] = qHTS assay to identify small molecule phospholipidosis (PLD) inducers (AID 1259344; active = well fitted curve in the direction sought with a large enough effect; an effect the other way counts as inactive or inconclusive)
Method in brief: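 Fluorescent phospholipid staining (LipidTOX Red) measured by automated microscopy in fixed HepG2 cells after 24 h treatment; nuclei counterstained with Hoechst 33342; amiodarone as reference inducer.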

[15] = qHTS assay to identify small molecule agonists or antagonists of the thyroid stimulating hormone receptor (TSHR) signaling pathway - wild type cell line counter screen (AID 1259384; calls by dose curve)
Method in brief: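 Counter screen in untransfected Hek293: compounds (15-point titration, triplicate) plus phosphodiesterase inhibitor Ro20-1724 added after 18 h plating; 30 min RT. Intracellular cAMP via competitive d2/cryptate immunoassay, 1 h incubation.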

[16] = target: Thyrotropin receptor (Homo sapiens) (UniProt P16473); assay: qHTS assay to identify small molecule antagonists of the thyroid stimulating hormone receptor (TSHR) signaling pathway (AID 1259385; calls by dose curve; note: nearly all actives have a fitted effect of over 20% in size)
Method in brief: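 Antagonist mode: compound-treated TSHR-expressing HEK293 cells were stimulated with 1.5 ng/mL TSH (final) in presence of Ro20-1724 for 30 min at RT. HTRF cAMP detection after 1 h; each compound tested at 15 concentrations, triplicate.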

[17] = target: Estrogen receptor (Homo sapiens) (UniProt P03372); assay: qHTS assay to identify small molecule agonists of the estrogen receptor alpha (ER-alpha) signaling pathway in the presence of an antagonist (AID 1259383; calls by dose curve; note: top concentration of the series differs between compounds; nearly all actives have a fitted effect of over 15% in size)
Method in brief: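 VM7Luc4E2 cells express endogenous full-length ER-alpha with an ERE-luciferase reporter and were hormone-deprived for 5 days. Compounds at 15 concentrations were added with 10.0nM ICI-182,780 for 22hr at 37C. Luminescence was read with ONE-Glo.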
% is set by controls: 0 for no effect and ±100 for the full control effect.

Chain of Estrogen receptor beta (Homo sapiens) (Q92731 whole entry, looked up): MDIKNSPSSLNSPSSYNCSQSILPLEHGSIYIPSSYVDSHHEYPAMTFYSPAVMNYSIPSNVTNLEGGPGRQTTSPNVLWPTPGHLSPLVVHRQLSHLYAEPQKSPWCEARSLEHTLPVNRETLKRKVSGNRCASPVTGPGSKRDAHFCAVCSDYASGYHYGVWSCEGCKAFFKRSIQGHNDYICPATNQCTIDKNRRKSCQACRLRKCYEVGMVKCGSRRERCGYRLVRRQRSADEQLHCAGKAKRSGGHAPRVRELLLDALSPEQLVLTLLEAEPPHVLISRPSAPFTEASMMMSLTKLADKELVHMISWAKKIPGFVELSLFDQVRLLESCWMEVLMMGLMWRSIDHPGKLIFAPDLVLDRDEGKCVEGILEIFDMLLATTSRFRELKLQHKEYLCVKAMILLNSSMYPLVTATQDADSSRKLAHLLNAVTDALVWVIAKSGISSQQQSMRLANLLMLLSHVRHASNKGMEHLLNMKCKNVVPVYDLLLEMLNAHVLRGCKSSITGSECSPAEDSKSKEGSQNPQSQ
Chain of Thyrotropin receptor (Homo sapiens) (P16473 whole entry, looked up): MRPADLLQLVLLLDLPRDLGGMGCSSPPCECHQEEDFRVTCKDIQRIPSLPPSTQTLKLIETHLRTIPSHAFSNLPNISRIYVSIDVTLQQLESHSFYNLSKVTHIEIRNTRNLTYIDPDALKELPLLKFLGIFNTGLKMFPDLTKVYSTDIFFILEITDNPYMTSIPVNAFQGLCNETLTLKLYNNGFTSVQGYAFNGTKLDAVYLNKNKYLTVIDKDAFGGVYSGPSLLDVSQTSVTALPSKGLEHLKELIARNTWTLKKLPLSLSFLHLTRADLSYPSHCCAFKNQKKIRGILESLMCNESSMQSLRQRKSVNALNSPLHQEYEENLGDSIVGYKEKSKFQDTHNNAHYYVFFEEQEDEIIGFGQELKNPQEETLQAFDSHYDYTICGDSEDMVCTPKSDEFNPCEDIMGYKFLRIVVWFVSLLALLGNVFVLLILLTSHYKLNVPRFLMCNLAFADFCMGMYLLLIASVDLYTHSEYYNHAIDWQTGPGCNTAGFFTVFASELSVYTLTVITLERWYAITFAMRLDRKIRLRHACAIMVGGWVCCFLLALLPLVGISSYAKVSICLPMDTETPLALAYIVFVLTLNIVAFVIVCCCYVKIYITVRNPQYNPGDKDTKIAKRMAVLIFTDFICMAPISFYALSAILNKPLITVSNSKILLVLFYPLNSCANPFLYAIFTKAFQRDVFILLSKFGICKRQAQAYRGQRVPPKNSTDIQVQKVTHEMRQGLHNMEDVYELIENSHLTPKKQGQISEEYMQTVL
Chain of Estrogen receptor (Homo sapiens) (P03372 whole entry, looked up): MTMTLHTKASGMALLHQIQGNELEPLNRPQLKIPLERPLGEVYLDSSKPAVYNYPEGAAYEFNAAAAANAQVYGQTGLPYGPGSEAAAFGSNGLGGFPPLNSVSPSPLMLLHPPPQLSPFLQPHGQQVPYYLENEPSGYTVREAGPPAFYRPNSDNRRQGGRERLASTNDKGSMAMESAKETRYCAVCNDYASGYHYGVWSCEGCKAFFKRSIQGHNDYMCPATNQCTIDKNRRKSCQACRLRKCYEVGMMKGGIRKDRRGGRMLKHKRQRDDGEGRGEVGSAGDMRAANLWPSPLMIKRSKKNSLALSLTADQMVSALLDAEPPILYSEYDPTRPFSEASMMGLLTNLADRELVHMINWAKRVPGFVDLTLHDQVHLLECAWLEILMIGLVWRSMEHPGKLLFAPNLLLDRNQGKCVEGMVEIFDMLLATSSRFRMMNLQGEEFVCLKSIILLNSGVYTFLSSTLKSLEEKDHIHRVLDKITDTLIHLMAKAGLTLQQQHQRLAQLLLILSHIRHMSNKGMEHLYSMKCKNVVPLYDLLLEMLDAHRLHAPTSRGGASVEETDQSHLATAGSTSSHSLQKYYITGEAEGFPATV

OCCc1ccccn1
inactive: outcome [1] | outcome [2] | Potency [3] | outcome [4] | Potency [5] | Potency [6] | outcome [7] | Potency [8] | Potency [9] | Potency [10] | Potency [11] | Potency [12] | outcome [13]

O=C(O)CNC(=O)c1ccccc1
inactive: outcome [1] | outcome [2] | outcome [14] | Potency [3] | outcome [4] | Potency [5] | Potency [6] | outcome [7] | Potency [8] | Potency [9] | Potency [10] | Potency [11] | Potency [12] | outcome [15] | outcome [16]

CCCCCCCCCCOc1cc2c(=O)c(C(=O)OCC)c[nH]c2cc1OCC
inactive: activity change, negative = cytotoxicity [1] 4.33% [at 8.39 µM] | viability change, negative = cytotoxic [2] 2.82% [at 8.39 µM] | outcome [14] | activity change, negative = inhibition [3] 0.14% [at 8.39 µM] | activity change, negative = cytotoxicity [4] 9.44% [at 8.39 µM] | viability change, negative = cytotoxic [5] 2.95% [at 8.39 µM] | viability change, negative = cytotoxic [6] 5.79% [at 8.39 µM] | activity change [7] -0.042% [at 8.39 µM] | activity change, negative = inhibition [8] 27.8% [at 8.39 µM] | activation [9] -0.652% [at 8.39 µM] | activity, negative = inhibition [10] 11.6% [at 8.39 µM] | activity change, negative = cytotoxicity [11] 0.727% [at 8.39 µM] | activity change, negative = cytotoxicity [12] 7.19% [at 8.39 µM] | activity change, negative = cytotoxicity [13] 5.47% [at 8.39 µM] | activation [17] 0.417% [at 8.39 µM] | cAMP activity change [15] -4.45% [at 8.39 µM] | activity change, negative = inhibition [16] 0.172% [at 8.39 µM]

Cc1c(N)c(=O)n(-c2ccccc2)n1C
inactive: outcome [1] | outcome [2] | outcome [14] | Potency [3] | outcome [4] | Potency [5] | Potency [6] | outcome [7] | Potency [8] | Potency [11] | Potency [12] | outcome [13] | outcome [15] | outcome [16]

C=C(C)C(=O)OCC1CCCO1 (stereo not drawn)
inactive: outcome [1] | outcome [2] | Potency [3] | outcome [4] | Potency [5] | Potency [6] | outcome [7] | Potency [8] | Potency [9] | Potency [10] | Potency [11] | Potency [12] | outcome [13]

NC(N)=NCCN1CCCCCCC1
inactive: activity change, negative = cytotoxicity [1] -0.721% [at 0.349 µM] | viability change, negative = cytotoxic [2] 1.84% [at 0.349 µM] | outcome [14] | activity change, negative = inhibition [3] -1.37% [at 0.349 µM] | activity change, negative = cytotoxicity [4] -1.69% [at 0.349 µM] | viability change, negative = cytotoxic [5] -1.53% [at 0.349 µM] | viability change, negative = cytotoxic [6] 3.04% [at 0.349 µM] | activity change [7] -0.0353% [at 0.349 µM] | activity change, negative = inhibition [8] 18.5% [at 0.349 µM] | activity change, negative = cytotoxicity [11] -1.24% [at 0.35 µM] | activity change, negative = cytotoxicity [12] 2.58% [at 0.349 µM] | activity change, negative = cytotoxicity [13] 9.29% [at 0.349 µM] | cAMP activity change [15] 3.9% [at 0.349 µM] | activity change, negative = inhibition [16] -0.745% [at 0.349 µM]

CN1CC(=O)N/C1=N/C(=O)Nc1cccc(Cl)c1
inactive: outcome [1] | outcome [2] | outcome [14] | outcome [4] | Potency [5] | Potency [6] | outcome [7] | Potency [8] | Potency [9] | Potency [10] | Potency [11] | Potency [12] | outcome [13] | outcome [15] | outcome [16]
active: Potency [3] 4.22 µM

CC[N+](C)(CC)CCOC(=O)C1c2ccccc2Oc2ccccc21
inactive: outcome [1] | outcome [2] | outcome [14] | Potency [3] | outcome [4] | Potency [5] | Potency [6] | outcome [7] | Potency [8] | Potency [11] | Potency [12] | outcome [13] | outcome [15] | outcome [16]

C[N+]1(CC2COC(c3ccccc3)(c3ccccc3)O2)CCCCC1 (stereo not drawn)
inactive: activity change, negative = cytotoxicity [1] 0.56% [at 19 µM] | viability change, negative = cytotoxic [2] 1.83% [at 19 µM] | outcome [14] | activity change, negative = inhibition [3] 0.669% [at 19 µM] | activity change, negative = cytotoxicity [4] 0.214% [at 19 µM] | viability change, negative = cytotoxic [5] 9.08% [at 19 µM] | viability change, negative = cytotoxic [6] 14.2% [at 19 µM] | activity change [7] 0.753% [at 18.9 µM] | activity change, negative = inhibition [8] -10.9% [at 19 µM] | activity change, negative = cytotoxicity [11] 4% [at 19 µM] | activity change, negative = cytotoxicity [12] 12% [at 19 µM] | activity change, negative = cytotoxicity [13] 0.56% [at 19 µM]

CCCc1ncc(C[n+]2ccccc2C)c(N)n1
inactive: outcome [1] | outcome [2] | outcome [14] | Potency [3] | outcome [4] | Potency [5] | Potency [6] | outcome [7] | Potency [8] | Potency [9] | Potency [10] | Potency [11] | Potency [12]

C[N+]12CCC(CC1)C(OC(=O)C(O)(c1ccccc1)c1ccccc1)C2 (stereo not drawn)
inactive: outcome [1] | outcome [2] | outcome [14] | Potency [3] | outcome [4] | Potency [5] | Potency [6] | outcome [7] | Potency [12] | outcome [13] | outcome [15] | outcome [16]

NC(=O)N1c2ccccc2CC(=O)c2ccccc21
inactive: outcome [1] | outcome [2] | outcome [14] | Potency [3] | outcome [4] | Potency [5] | Potency [6] | outcome [7] | Potency [9] | Potency [10] | Potency [11] | Potency [12] | outcome [13] | outcome [15] | outcome [16]
